Data on ten compounds can be found in PubChem BioAssay (NCI).

Experiment [1] in a line: NCI Yeast Anticancer Drug Screen. Data for the rad50 strain (AID 155).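 Note: 0% = growth of vehicle-only cultures of the same strain.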 The settings on record: S. cerevisiae rad50 strain growth inhibition, active compounds read high. In short, it runs like this: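 Growth of the mutant yeast was measured after compound exposure and referenced to vehicle-treated cultures.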
Experiment [2] is described as follows: NCI Yeast Anticancer Drug Screen. Data for the mec2-1 strain (AID 157). The settings on record: S. cerevisiae mec2-1 strain, active compounds read high. In short, it runs like this: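 Strain: mec2-1 (DNA repair/cell cycle alteration). Compound exposure, then growth measured; inhibition expressed relative to vehicle.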
Experiment [3] is described as follows: NCI Yeast Anticancer Drug Screen. Data for the sgs1 mgt1 strain (AID 161).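 Note: 0% = growth of cultures given vehicle only.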 The note with it: S. cerevisiae sgs1 mgt1 strain, active compounds read high. Put shortly:
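Mutant yeast exposed to compound; growth scored against vehicle-only wells.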

The nature of experiment [4]: NCI Yeast Anticancer Drug Screen. Data for the cln2 rad14 strain (AID 165).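 Note: 0% = growth equal to vehicle treated cultures.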 The settings on record: S. cerevisiae cln2 rad14 strain, active compounds read high. Put shortly:
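Compounds are applied to the cln2 rad14 yeast strain, and growth is then compared with that of vehicle-treated cultures to give inhibition.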

The nature of experiment [5]: NCI Yeast Anticancer Drug Screen. Data for the bub3 strain (AID 167). The settings on record: S. cerevisiae bub3 mutant strain, active compounds read high. In short, it runs like this: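 Whole-cell yeast assay. The mutant strain was incubated with compounds, and growth inhibition was determined by comparison with vehicle-treated cells.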
Experiment [6] in a line: NCI Yeast Anticancer Drug Screen. Data for the mlh1 rad18 strain (AID 175). The settings on record: S. cerevisiae mlh1 rad18 strain growth inhibition, active compounds read high. Put shortly: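 Read-out is yeast growth inhibition, calculated against vehicle-only controls. The compound was applied to a strain engineered with DNA damage repair alterations.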
[7] abbreviates: at 5.0 µM (retest, dose inferred, filed as 0.5).
[8] abbreviates: at 50.0 µM (retest, dose inferred, filed as 5.0).

The structures appear in SMILES notation. Compounds without any hit were thinned out: in the full panel of roughly 79,000, 15% have a hit. Unmarked numbers belong to inactive results. Calls of active or inactive are those of the source. Cut-off read from the data, not from the text of the source: active = growth inhibition above about 70%; inactive = the rest.

Turning to `CCC1(C)CCC2(C)C(CCC3C4(C)CCCC32OC4=O)C1` (stereo not given), the growth inhibition was 16% in experiment [1] (setting [7]); 93% (active) in experiment [1] (setting [8]); 97.5% (active) in experiment [1] (at 50.0 µM); -2% in experiment [2] (setting [7]); 96% (active) in experiment [2] (setting [8]); 94.3% (active) in experiment [2] (at 50.0 µM). In addition, the growth inhibition in experiment [3] (setting [7]) is 2%; in experiment [3] (setting [8]), 97% (active); in experiment [3] (at 50.0 µM), 96.8% (active); in experiment [4] (setting [7]), -9%; in experiment [4] (setting [8]), 92% (active); in experiment [4] (at 50.0 µM), 91.9% (active). Further, the growth inhibition in experiment [5] (setting [7]) was 15%; in experiment [5] (setting [8]) it was 98% (active); in experiment [5] (at 50.0 µM), 96.2% (active); in experiment [6] (setting [7]), -10%; in experiment [6] (setting [8]), 92% (active); in experiment [6] (at 50.0 µM), 92.2% (active).
Turning to `C=CCNC(=O)NC1=CSC2=NC(=O)C3(NN12)c1ccccc1-c1ccccc13`, the growth inhibition in experiment [1] (setting [7]) was -1%; in experiment [1] (setting [8]), 50%; in experiment [1] (at 50.0 µM), 76.7% (active); in experiment [2] (setting [7]), -13%; in experiment [2] (setting [8]) it was 48%; in experiment [2] (at 50.0 µM), 68.2%. Besides, the growth inhibition is -2% in experiment [3] (setting [7]); 63% in experiment [3] (setting [8]); 82.5% (active) in experiment [3] (at 50.0 µM); 0% in experiment [4] (setting [7]); 83% (active) in experiment [4] (setting [8]); 73.4% (active) in experiment [4] (at 50.0 µM). The growth inhibition in experiment [5] (setting [7]) was -6%; in experiment [5] (setting [8]), 66%; in experiment [5] (at 50.0 µM), 76.4% (active); in experiment [6] (setting [7]), -6%; in experiment [6] (setting [8]) it was 64%; in experiment [6] (at 50.0 µM), 82.1% (active).
`CCc1ccc(-c2ccccc2)cc1`: the growth inhibition was 1% in experiment [1] (setting [7]); 1% in experiment [1] (setting [8]); 9.45% in experiment [1] (at 50.0 µM); -1% in experiment [2] (setting [7]); 6% in experiment [2] (setting [8]); -2.95% in experiment [2] (at 50.0 µM). For the same compound, the growth inhibition was -1% in experiment [3] (setting [7]); -2% in experiment [3] (setting [8]); -3.9% in experiment [3] (at 50.0 µM); -7% in experiment [4] (setting [7]); 6% in experiment [4] (setting [8]); 76.9% (active) in experiment [4] (at 50.0 µM). Further, the growth inhibition in experiment [5] (setting [7]) was 9%; in experiment [5] (setting [8]), 10%; in experiment [5] (at 50.0 µM) it was 9.05%; in experiment [6] (setting [7]), 0%; in experiment [6] (setting [8]), 4%; in experiment [6] (at 50.0 µM), 8.75%.
In the case of `O=C(/C=C/C(=O)OCCCl)OCCCl`, the growth inhibition was 5% in experiment [1] (setting [7]); 95% (active) in experiment [1] (setting [8]); 69.2% in experiment [1] (at 50.0 µM); -24% in experiment [2] (setting [7]); 85% (active) in experiment [2] (setting [8]); 82.2% (active) in experiment [2] (at 50.0 µM). The growth inhibition is 4% in experiment [3] (setting [7]); 62% in experiment [3] (setting [8]); 92.5% (active) in experiment [3] (at 50.0 µM); 4% in experiment [4] (setting [7]); 27% in experiment [4] (setting [8]); -22.8% in experiment [4] (at 50.0 µM). Further, the growth inhibition in experiment [5] (setting [7]) was 46%; in experiment [5] (setting [8]) it was 91% (active); in experiment [5] (at 50.0 µM), 71.2% (active); in experiment [6] (setting [7]), 4%; in experiment [6] (setting [8]), 95% (active); in experiment [6] (at 50.0 µM) it was 95.2% (active).
For the compound `COc1ccc(C2CC(CO)ON2c2ccccc2)cc1` (stereo not given), the growth inhibition in experiment [1] (setting [7]) was -17%; in experiment [1] (setting [8]), 7%; in experiment [1] (at 50.0 µM), 98% (active); in experiment [2] (setting [7]) it was -14%; in experiment [2] (setting [8]) it was -9%; in experiment [2] (at 50.0 µM), 98.5% (active). Also, the growth inhibition in experiment [3] (setting [7]) is -1%; in experiment [3] (setting [8]), -15%; in experiment [3] (at 50.0 µM), 98.4% (active); in experiment [4] (setting [7]), -23%; in experiment [4] (setting [8]) it was -18%; in experiment [4] (at 50.0 µM), 97.9% (active). In addition, the growth inhibition in experiment [5] (setting [7]) is -21%; in experiment [5] (setting [8]), -33%; in experiment [5] (at 50.0 µM), 98.5% (active); in experiment [6] (setting [7]) it was -6%; in experiment [6] (setting [8]) it was 1%; in experiment [6] (at 50.0 µM), 98.8% (active).
For `O=C1Nc2ccccc2/C1=N\N=c1/scc(-c2ccccc2)n1-c1ccccc1`, the growth inhibition in experiment [1] (setting [7]) is 13%; in experiment [1] (setting [8]) it was 72% (active); in experiment [1] (at 50.0 µM), 59.5%; in experiment [2] (setting [7]) it was 5%; in experiment [2] (setting [8]) it was 74% (active); in experiment [2] (at 50.0 µM), 74.5% (active). The growth inhibition is 8% in experiment [3] (setting [7]); 61% in experiment [3] (setting [8]); 62.1% in experiment [3] (at 50.0 µM); 10% in experiment [4] (setting [7]); 90% (active) in experiment [4] (setting [8]); 62.6% in experiment [4] (at 50.0 µM). Besides, the growth inhibition in experiment [5] (setting [7]) is 9%; in experiment [5] (setting [8]) it was 87% (active); in experiment [5] (at 50.0 µM) it was 51.7%; in experiment [6] (setting [7]), 9%; in experiment [6] (setting [8]) it was 78% (active); in experiment [6] (at 50.0 µM), 88.5% (active).
In the case of `Cc1ccc2c(ccc(CC(=S)[S-])[n+]2C)c1`, the growth inhibition in experiment [1] (setting [7]) is 10%; in experiment [1] (setting [8]) it was 41%; in experiment [1] (at 50.0 µM), 58.2%; in experiment [2] (setting [7]), 11%; in experiment [2] (setting [8]), 21%; in experiment [2] (at 50.0 µM), 51.6%. For the same compound, the growth inhibition in experiment [3] (setting [7]) is 11%; in experiment [3] (setting [8]) it was 46%; in experiment [3] (at 50.0 µM) it was 66.3%; in experiment [4] (setting [7]) it was 10%; in experiment [4] (setting [8]) it was 37%; in experiment [4] (at 50.0 µM), 47.3%. Further, the growth inhibition in experiment [5] (setting [7]) was 3%; in experiment [5] (setting [8]), 38%; in experiment [5] (at 50.0 µM), 61.5%; in experiment [6] (setting [7]), 4%; in experiment [6] (setting [8]), 41%; in experiment [6] (at 50.0 µM), 90.2% (active).
Consider `CCC(c1cccc(O)c1)C(CC)c1cccc(O)c1` (stereo not given), for which the growth inhibition in experiment [1] (setting [7]) is 28%; in experiment [1] (setting [8]), 55%; in experiment [1] (at 50.0 µM) it was 57.2%; in experiment [2] (setting [7]) it was 19%; in experiment [2] (setting [8]), 67%; in experiment [2] (at 50.0 µM) it was 60.9%. The growth inhibition is 51% in experiment [3] (setting [7]); 76% (active) in experiment [3] (setting [8]); 39.4% in experiment [3] (at 50.0 µM); 50% in experiment [4] (setting [7]); 74% (active) in experiment [4] (setting [8]); 48.9% in experiment [4] (at 50.0 µM). For the same compound, the growth inhibition in experiment [5] (setting [7]) is 59%; in experiment [5] (setting [8]), 88% (active); in experiment [5] (at 50.0 µM), 66.3%; in experiment [6] (setting [7]), 17%; in experiment [6] (setting [8]), 55%; in experiment [6] (at 50.0 µM) it was 92.8% (active).
On to `CC(C)OC(=O)c1ccc(NCc2cc(O)ccc2O)cc1Cl`, for which the growth inhibition is 61% in experiment [1] (setting [7]); 99% (active) in experiment [1] (setting [8]); 89.8% (active) in experiment [1] (at 50.0 µM); 41% in experiment [2] (setting [7]); 99% (active) in experiment [2] (setting [8]); 90.3% (active) in experiment [2] (at 50.0 µM). In addition, the growth inhibition in experiment [3] (setting [7]) is 55%; in experiment [3] (setting [8]) it was 99% (active); in experiment [3] (at 50.0 µM), 91.6% (active); in experiment [4] (setting [7]), 63%; in experiment [4] (setting [8]), 100% (active); in experiment [4] (at 50.0 µM), 89.5% (active). The growth inhibition in experiment [5] (setting [7]) is 53%; in experiment [5] (setting [8]), 100% (active); in experiment [5] (at 50.0 µM) it was 88.9% (active); in experiment [6] (setting [7]), 49%; in experiment [6] (setting [8]) it was 98% (active); in experiment [6] (at 50.0 µM), 88% (active).
Take `O=C1c2ccccc2-c2ccccc2C(=O)C1(Br)Br`: the growth inhibition was -5% in experiment [1] (setting [7]); 8% in experiment [1] (setting [8]); 89.8% (active) in experiment [1] (at 50.0 µM); -1% in experiment [2] (setting [7]); -5% in experiment [2] (setting [8]); 91.1% (active) in experiment [2] (at 50.0 µM). The growth inhibition in experiment [3] (setting [7]) was 3%; in experiment [3] (setting [8]) it was -11%; in experiment [3] (at 50.0 µM) it was 88.3% (active); in experiment [4] (setting [7]), -8%; in experiment [4] (setting [8]), -4%; in experiment [4] (at 50.0 µM), 47.3%. Besides, the growth inhibition in experiment [5] (setting [7]) was -7%; in experiment [5] (setting [8]) it was -18%; in experiment [5] (at 50.0 µM), 66.7%; in experiment [6] (setting [7]), 0%; in experiment [6] (setting [8]) it was -7%; in experiment [6] (at 50.0 µM) it was 96.4% (active).
